Experimental data published in PubChem BioAssay AID1159580 (chemical genetic matrix, 2015).
Out of some 5,500 compounds screened, about 2,000 (36%) were called active. About 18% were inconclusive and are not listed. Some of the results follow. A number with no mark means an inactive call. No stated cut-off is given here; in the data, active means normalized growth mostly below about 0.91 (no sharp cut-off); inconclusive means no clear call, values can overlap the other calls; inactive means mostly above about 0.92.

Experiment: chemical genetic growth profiling, strain panel (AID 1159580);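 further: tested at 20 µM; growth read once vehicle control cultures reached saturation at 30 °C; 1 = growth at the plate median or of vehicle wells; lower values mean less growth of the strain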
Conditions: S. cerevisiae deletion strains, growth OD
[1] = locus YDL101C, strain DUN1, active compounds read low
[2] = locus YHR030C, strain SLT2, active compounds read low

Q: For CC(C)(C)OC(=O)NCc1n[nH]c(=S)n1-c1ccccc1, which normalized growth (locus YAL013W, strain DEP1, active compounds read low) is on record?
A: 1.03

Q: What about the normalized growth (locus YBR229C, strain ROT2, active compounds read low) of the same compound?
A: 1.01

Q: And the normalized growth [1]?
A: 1.02

Q: What about the normalized growth (locus YDL134C, strain PPH21, active compounds read low) of the same compound?
A: 1.01

Q: And the normalized growth (locus YDR150W, strain NUM1, active compounds read low)?
A: 1

Q: What about the normalized growth (locus YEL061C, strain CIN8, active compounds read low) of the same compound?
A: 0.993

Q: And the normalized growth (locus YGR078C, strain PAC10, active compounds read low)?
A: 1.01

Q: And the normalized growth (locus YGR229C, strain SMI1, active compounds read low)?
A: 0.999

Q: What about the normalized growth [2] of the same compound?
A: 1.09

Q: And the normalized growth (locus YHR087W, strain rtc3, active compounds read low)?
A: 1.01

Q: And the normalized growth (locus YJR043C, strain POL32, active compounds read low)?
A: 1.04

Q: What about the normalized growth (locus YJR075W, strain HOC1, active compounds read low) of the same compound?
A: 0.995

Q: What about the normalized growth (locus YLR039C, strain RIC1, active compounds read low) of the same compound?
A: 0.998

Q: And the normalized growth (locus YLR058C, strain SHM2 (second series), active compounds read low)?
A: 1.02

Q: What about the normalized growth (locus YLR085C, strain ARP6, active compounds read low) of the same compound?
A: 1.02

Q: What about the normalized growth (locus YLR262C, strain YPT6, active compounds read low) of the same compound?
A: 1.07

Q: And the normalized growth (locus YML094W, strain GIM5, active compounds read low)?
A: 1.01

Q: What about the normalized growth (locus YMR219W, strain ESC1, active compounds read low) of the same compound?
A: 1.01

Q: What about the normalized growth (locus YMR263W, strain SAP30, active compounds read low) of the same compound?
A: 1.01

Q: What about the normalized growth (locus YNL153C, strain GIM3, active compounds read low) of the same compound?
A: 0.958

Q: And the normalized growth (locus YNL298W, strain CLA4 (second series), active compounds read low)?
A: 1.06

Q: What about the normalized growth (locus YNL322C, strain KRE1, active compounds read low) of the same compound?
A: 0.999

Q: And the normalized growth (locus YNR030W, strain Alg12, active compounds read low)?
A: 1.01

Q: What about the normalized growth (locus YPL055C, strain LGE1, active compounds read low) of the same compound?
A: 1.02

Q: What about the normalized growth (locus YPL241C, strain CIN2, active compounds read low) of the same compound?
A: 0.994

Q: What about the normalized growth (locus YPR135W, strain CTF4, active compounds read low) of the same compound?
A: 1.12

Q: Which normalized growth (locus YAR019C, strain CDC15, active compounds read low) does the source give for FC(F)(F)Sc1ccc(OCc2n[nH]c(=S)n2-c2ccccc2)cc1 here?
A: 0.989

Q: What about the normalized growth (locus YBL105C, strain PKC1, active compounds read low) of the same compound?
A: 0.983

Q: And the normalized growth (locus YBR135W, strain CKS1, active compounds read low)?
A: 0.988

Q: What about the normalized growth (locus YBR136W, strain MEC1, active compounds read low) of the same compound?
A: 0.983

Q: What about the normalized growth (locus YBR160W, strain CDC28, active compounds read low) of the same compound?
A: 0.988

Q: And the normalized growth (locus YDL017W, strain CDC7, active compounds read low)?
A: 0.987

Q: What about the normalized growth (locus YDL028C, strain MPS1, active compounds read low) of the same compound?
A: 0.986

Q: What about the normalized growth [1] of the same compound?
A: 0.981

Q: And the normalized growth (locus YDL108W, strain KIN28, active compounds read low)?
A: 0.987

Q: And the normalized growth (locus YDL132W, strain cdc53, active compounds read low)?
A: 0.993

Q: And the normalized growth (locus YDL214C, strain PRR2, active compounds read low)?
A: 0.945

Q: And the normalized growth (locus YDR052C, strain DBF4, active compounds read low)?
A: 0.989

Q: What about the normalized growth (locus YDR054C, strain cdc34, active compounds read low) of the same compound?
A: 0.978

Q: And the normalized growth (locus YDR226W, strain ADK1, active compounds read low)?
A: 0.981

Q: And the normalized growth (locus YDR477W, strain SNF1, active compounds read low)?
A: 0.943

Q: And the normalized growth (locus YER123W, strain YCK3, active compounds read low)?
A: 0.873

Q: What about the normalized growth (locus YER133W, strain GLC7, active compounds read low) of the same compound?
A: 0.911

Q: What about the normalized growth (locus YFL009W, strain cdc4, active compounds read low) of the same compound?
A: 0.983

Q: And the normalized growth (locus YFL029C, strain CAK1, active compounds read low)?
A: 0.989

Q: What about the normalized growth (locus YFR003C, strain YPI1, active compounds read low) of the same compound?
A: 0.988

Q: And the normalized growth (locus YFR019W, strain FAB1, active compounds read low)?
A: 0.936

Q: What about the normalized growth (locus YFR028C, strain CDC14, active compounds read low) of the same compound?
A: 0.993

Q: What about the normalized growth (locus YGR040W, strain KSS1, active compounds read low) of the same compound?
A: 0.949

Q: What about the normalized growth (locus YGR052W, strain FMP48, active compounds read low) of the same compound?
A: 0.939

Q: What about the normalized growth (locus YGR092W, strain DBF2, active compounds read low) of the same compound?
A: 0.874

Q: What about the normalized growth [2] of the same compound?
A: 0.814 (active)

Q: And the normalized growth (locus YHR079C, strain IRE1, active compounds read low)?
A: 0.896

Q: And the normalized growth (locus YHR082C, strain KSP1, active compounds read low)?
A: 0.963

Q: What about the normalized growth (locus YHR205W, strain SCH9, active compounds read low) of the same compound?
A: 0.957

Q: And the normalized growth (locus YIL147C, strain SLN1, active compounds read low)?
A: 0.984

Q: And the normalized growth (locus YJL095W, strain BCK1, active compounds read low)?
A: 0.917

Q: And the normalized growth (locus YJL128C, strain PBS2, active compounds read low)?
A: 0.94

Q: What about the normalized growth (locus YJL157C, strain FAR1, active compounds read low) of the same compound?
A: 0.92

Q: And the normalized growth (locus YJR016C, strain ILV3, active compounds read low)?
A: 0.984

Q: What about the normalized growth (locus YJR066W, strain TOR1 (second series), active compounds read low) of the same compound?
A: 0.906

Q: And the normalized growth (locus YJR066W, strain TOR1, active compounds read low)?
A: 0.945

Q: And the normalized growth (locus YKL048C, strain ELM1, active compounds read low)?
A: 0.953

Q: What about the normalized growth (locus YKL067W, strain YNK1, active compounds read low) of the same compound?
A: 0.934

Q: And the normalized growth (locus YKL101W, strain HSL1, active compounds read low)?
A: 0.891

Q: And the normalized growth (locus YKL193C, strain SDS22, active compounds read low)?
A: 0.994

Q: What about the normalized growth (locus YKL203C, strain TOR2, active compounds read low) of the same compound?
A: 0.961

Q: What about the normalized growth (locus YLR113W, strain HOG1, active compounds read low) of the same compound?
A: 0.82 (active)

Q: What about the normalized growth (locus YLR133W, strain CKI1, active compounds read low) of the same compound?
A: 0.938

Q: And the normalized growth (locus YLR403W, strain SFP1, active compounds read low)?
A: 0.954

Q: And the normalized growth (locus YML070W, strain DAK1, active compounds read low)?
A: 0.92

Q: And the normalized growth (locus YMR001C, strain CDC5, active compounds read low)?
A: 0.991

Q: And the normalized growth (locus YMR205C, strain PFK2 (second series), active compounds read low)?
A: 0.946

Q: What about the normalized growth (locus YMR277W, strain FCP1, active compounds read low) of the same compound?
A: 0.992

Q: What about the normalized growth (locus YNL006W, strain LST8, active compounds read low) of the same compound?
A: 0.986

Q: What about the normalized growth (locus YNL020C, strain ARK1, active compounds read low) of the same compound?
A: 0.904

Q: And the normalized growth (locus YNL161W, strain CBK1, active compounds read low)?
A: 0.986

Q: And the normalized growth (locus YNL183C, strain NPR1, active compounds read low)?
A: 0.879

Q: What about the normalized growth (locus YNL207W, strain RIO2, active compounds read low) of the same compound?
A: 0.985

Q: And the normalized growth (locus YNL222W, strain SSU72, active compounds read low)?
A: 0.99

Q: And the normalized growth (locus YNL307C, strain MCK1 (second series), active compounds read low)?
A: 0.91

Q: What about the normalized growth (locus YOL078W, strain AVO1, active compounds read low) of the same compound?
A: 0.996

Q: What about the normalized growth (locus YOL136C, strain PFK27, active compounds read low) of the same compound?
A: 0.931

Q: And the normalized growth (locus YOR061W, strain CKA2, active compounds read low)?
A: 0.971

Q: And the normalized growth (locus YOR119C, strain RIO1, active compounds read low)?
A: 1

Q: And the normalized growth (locus YOR231W, strain MKK1, active compounds read low)?
A: 0.907

Q: What about the normalized growth (locus YOR329C, strain SCD5, active compounds read low) of the same compound?
A: 0.985

Q: What about the normalized growth (locus YPL031C, strain PHO85, active compounds read low) of the same compound?
A: 0.909

Q: What about the normalized growth (locus YPL153C, strain RAD53, active compounds read low) of the same compound?
A: 0.916

Q: And the normalized growth (locus YPL204W, strain HRR25, active compounds read low)?
A: 0.893

Q: And the normalized growth (locus YPL209C, strain IPL1, active compounds read low)?
A: 0.984

Q: And the normalized growth (locus YPL256C, strain CLN2, active compounds read low)?
A: 0.82 (active)

Q: And the normalized growth (locus YPR025C, strain CCL1, active compounds read low)?
A: 0.989

Q: What about the normalized growth (locus YPR106W, strain ISR1, active compounds read low) of the same compound?
A: 0.979

Q: What about the normalized growth (locus YPR111W, strain DBF20, active compounds read low) of the same compound?
A: 0.959

Q: What about the normalized growth (strain NNK1, active compounds read low) of the same compound?
A: 0.977

Q: And the normalized growth (strain TSCII, active compounds read low)?
A: 0.983
